# Reference: PubChem BioAssay (NCI)
# The panel holds about 83,000 compounds, 20% with a hit somewhere; the sample as a whole holds those more often.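 Interpretation: 100, growth as untreated; towards 0, rising growth inhibition; 0, no net growth; 0 to -100, cell death. Compounds scoring below 10 were considered active.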 Activity calls are given as the source filed them.
# Test system: HOP-62 NSCLC
# Experiment: NCI-60 one-dose screen, 48 h (100 = growth as untreated, 0 = no growth, -100 = all killed)
# Settings: 10 µM
row,SMILES,growth
1,COc1cc(C2CC(=O)Nc3c2c(C)nn3-c2nc3ccccc3[nH]2)cc(OC)c1O (stereo not drawn),88.6% (inactive)
2,CCCCC(CC#N)(CCC)CCC,116% (inactive)
3,COc1cc(C)c2sc3ccccc3c(=O)c2c1NCCN(C)C,67.7% (inactive)
4,O=C(CCl)N1c2ccccc2Sc2ccc3ccccc3c21,-77.8% (active)
5,CCOC(=O)Nc1ccc2c(c1)C(=O)N(CC)c1ccccc1O2,24.8% (inactive)
6,COc1ccc(/C=C(\c2cc(OC)c(OC)c(OC)c2)c2nnc(-c3cccs3)o2)cc1,41.3% (inactive)
7,COc1ccc(-c2cc(/C=C/C(=O)c3ccc(N)cc3)[nH]n2)cc1OC,55.4% (inactive)
8,CCCCCCCCCCSC(=N)N (tested in a mixture with another compound),77.3% (inactive)
9,CC(=O)CS(C)(=O)=O,106% (inactive)
10,Nc1ccc2c(c1)Cc1cc(N)c(Cl)cc1-2,109% (inactive)
11,CCOC(=O)c1cc(-c2ccccc2)nc(N)n1,96.1% (inactive)
12,CCCOCC(O)CNCCN (stereo not drawn),92.6% (inactive)
13,O=C(Nc1ccc(OCc2nnc(-c3ccccc3)o2)c(F)c1)Nc1ccc(Cl)c(Cl)c1,76.6% (inactive)
14,Cc1[nH]nc2c(=S)[nH]c(=O)[nH]c12,105% (inactive)
15,CCC(OC(=O)CC(C)C)c1ccccc1 (stereo not drawn),96.3% (inactive)
16,C/C=C\COc1cc(C)c(Cl)cc1Cl,109% (inactive)
17,CC(=O)N(O)c1ccc(/C=C/c2ccccc2)cc1,42.7% (inactive)
18,CCOC(=O)c1c(C(F)(F)F)n([O-])c2ccc(OC)cc2[n+]1=O,17.1% (inactive)
19,NCCNc1ccc2cc(-c3nc4ccccc4[nH]3)c(=O)oc2c1,94.7% (inactive)

row,SMILES,growth
1,Nc1ccc(Sc2ccc3c4c2cccc4c(=O)n2c4ccccc4nc32)cc1,51.2% (inactive)
2,COc1cccc(C(=O)NNc2nc(N3CCOCC3)nc(N3CCN(C(c4ccccc4)c4ccccc4)CC3)n2)c1,82.2% (inactive)
3,C=CCN1C(=O)/C(=C\c2ccc3c(c2)CCC3)SC1=S,76.3% (inactive)
4,COc1cccc(-c2nnc(COc3ccc(-c4nc5ccc(C)cc5[nH]4)cc3OC)o2)c1,101% (inactive)
5,CNC(=O)c1cc(Oc2ccc(NC(=O)Nc3ccc(Cl)c(C(C)(C)C)c3)c(F)c2)ccn1,64.4% (inactive)
6,CC(=O)/C(=C\c1ccc(Cl)cc1)c1ccccc1,32% (inactive)
7,Cc1cc(C)c(C(=O)OC(C)CNC2CCCCC2)c(C)c1 (stereo not drawn),85.7% (inactive)
8,CC(=O)Oc1ccc(C2=Cc3ccc(OC(C)=O)cc3OC2C)cc1 (stereo not drawn),81.8% (inactive)
9,CC(=O)Nc1nc(C)c(C(=O)NNC=O)s1,111% (inactive)
10,CCCCC(=O)N(c1ccc(Nc2c3ccccc3nc3cc([N+](=O)[O-])ccc23)cc1)S(C)(=O)=O,56% (inactive)
11,O=C1/C(=C/c2ccc(O)cc2O)N=C2SCCCN12,85.4% (inactive)
12,Cc1ccc2c(c1)-c1cc(C)nn1-c1ccc(C#N)cc1O2,51.6% (inactive)
13,O=C(c1ccc(Cl)cc1)c1no[n+]([O-])c1C(=O)c1ccc(Cl)cc1,104% (inactive)
14,Nc1nsc(C(=O)c2ccc(O)cc2)n1,76.4% (inactive)
15,COc1ccc(C2=Cc3ccc(OC(C)=O)cc3OC2)cc1,109% (inactive)
16,Cc1nc2cc(-n3c(-c4ccc(F)cc4)nc4ccccc4c3=O)ccc2n1Cc1ccccc1,45.1% (inactive)
17,Cc1nnc2c3nnc(-c4ccc(Cl)cc4)n3c3ccccc3n12,93.4% (inactive)
18,Cc1cc(C)c2c(Nc3ncnc4c3sc3nc(C)cc(C)c34)n[nH]c2n1,95% (inactive)
19,CCCCNC(=O)Oc1ccc(/C(=C(\C)c2ccc(OC)cc2)c2ccc(OCCN3CCCCC3)cc2)cc1,69.1% (inactive)
